Common to all, as to test: thermal shift delta Tm vs DMSO control; higher = stronger stabilization (binding)
Common to all, as to conditions: 12.5 µM; protein concentration 2 µM

Assay [1] has as its system LOC_OS01G57100-cb003. The procedure, abridged:
(§1)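 Heating from 25°C to 95°C at 0.05°C/s, fluorescence was recorded for 19.5 μl wells of 2 μM E. coli-expressed, purified rice kinase domain in 100 mM potassium phosphate pH 7.5, 150 mM NaCl, 10% glycerol and 5 × SYPRO Orange with compound in DMSO. Boltzmann fits gave melting temperatures for this differential scanning fluorimetry assay. The shift reported is the mean of three replicates against the DMSO-only protein.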

In assay [2] the test system is LOC_OS01G60330-cb001. The procedure, abridged: as §1
Assay [3] deals with LOC_OS01G60700-cb002. The gist of the method:
as §1

The test system of assay [4] is LOC_OS01G63280-cb003. The procedure, abridged:
as §1

The test system of assay [5] is LOC_OS01G67340-cb003. The procedure, abridged: as §1
Assay [6] concerns LOC_OS01G70970-cb002. The gist of the method: as §1
Assay [7] concerns LOC_OS02G07810-cb001. The procedure, abridged:
as §1

Assay [8] relates to LOC_OS02G08530-cb003. The gist of the method:
as §1

Assay [9] relates to LOC_OS02G14120-cb001. The gist of the method: as §1
In assay [10] the test system is LOC_OS02G17970-cb001. The procedure, abridged: as §1
In assay [11] the test system is LOC_OS02G45750-cb003. The gist of the method:
as §1

Assay [12] relates to LOC_OS02G54510-cb004. The gist of the method:
as §1

The test system of assay [13] is LOC_OS03G04050-cb001. The procedure, abridged: as §1
Assay [14] deals with LOC_OS03G12390-cb001. The gist of the method: as §1
In assay [15] the test system is LOC_OS03G27990-cb004. The gist of the method: as §1
Assay [16] deals with LOC_OS03G50450-cb001. The gist of the method: as §1
Assay [17] concerns LOC_OS03G50810-cb003. The procedure, abridged: as §1
For assay [18], the system named is LOC_OS04G35114-cb001. The procedure, abridged: as §1
In assay [19] the test system is T1, LOC_OS04G38480-cb003.
T1 sequence (whole entry): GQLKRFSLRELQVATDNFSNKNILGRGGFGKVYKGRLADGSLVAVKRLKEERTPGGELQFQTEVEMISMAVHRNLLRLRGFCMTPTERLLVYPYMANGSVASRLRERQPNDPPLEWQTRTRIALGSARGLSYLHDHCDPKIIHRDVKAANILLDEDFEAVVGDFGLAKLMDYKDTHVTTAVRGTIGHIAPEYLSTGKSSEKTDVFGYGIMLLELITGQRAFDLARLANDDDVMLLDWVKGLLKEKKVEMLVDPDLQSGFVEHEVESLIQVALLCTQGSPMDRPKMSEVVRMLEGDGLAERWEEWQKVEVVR
The gist of the method: as §1

In assay [20] the test system is T2, LOC_OS04G41100-cb001.
T2 sequence (whole entry): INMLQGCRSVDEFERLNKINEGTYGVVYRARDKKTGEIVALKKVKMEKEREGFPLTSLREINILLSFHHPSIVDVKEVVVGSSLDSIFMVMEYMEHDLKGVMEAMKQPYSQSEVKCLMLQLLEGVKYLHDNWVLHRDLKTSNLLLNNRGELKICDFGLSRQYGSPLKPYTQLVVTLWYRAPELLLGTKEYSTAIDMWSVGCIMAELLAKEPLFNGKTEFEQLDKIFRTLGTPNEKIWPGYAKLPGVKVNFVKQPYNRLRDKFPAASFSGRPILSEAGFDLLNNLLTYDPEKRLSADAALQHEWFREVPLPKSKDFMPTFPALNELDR
The gist of the method: as §1

The structures appear in SMILES notation. Counter-ions that a name gives are not always drawn.
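Also: purified Escherichia coli-expressed rice kinase domain construct.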

As to `Cc1ccc(NC(=O)c2ccc(CN3CCN(C)CC3)cc2)cc1Nc1nc(-c2cccnc2)cs1` [Masitinib (AB1010)], the “thermal shift delta Tm” value was 0.04 °C in [1]; 1.59 °C in [2]; 0.59 °C in assay [3]; 0.19 °C in assay [4]; -0.46 °C in assay [5]; 0.24 °C in [6]. Besides, the “thermal shift delta Tm” value was determined as 0.34 °C in assay [7]; 0.9 °C in [8]; 0.12 °C in assay [9]; 0.55 °C in [10]; 0.39 °C in assay [11]; 0.33 °C in [12]. Further, the “thermal shift delta Tm” value in assay [13] is 0.47 °C; in [14], 0.28 °C; in assay [15] it was 0.29 °C; in assay [16] it was 0.58 °C; in assay [17] it was 0.26 °C; in assay [18], 0.04 °C. The “thermal shift delta Tm” value in [19] was 0.69 °C; in assay [20], 0.53 °C.
As to `CNC(=O)c1cc(Oc2ccc(NC(=O)Nc3ccc(Cl)c(C(F)(F)F)c3)cc2)ccn1` [Sorafenib Tosylate], the “thermal shift delta Tm” value in assay [1] was determined as 4.07 °C; in assay [2], 3.91 °C; in assay [3] it was 1.77 °C; in assay [4], 9.15 °C; in assay [5], 0.52 °C; in assay [6] it was 1.83 °C. Also, the “thermal shift delta Tm” value in assay [7] came out at 2.2 °C; in [8], 1.92 °C; in assay [9], 3.45 °C; in assay [10], 1.56 °C; in assay [11] it was 2.62 °C; in assay [12] it was 1.95 °C. Besides, the “thermal shift delta Tm” value in [13] came to 0.83 °C; in assay [14] it was 1.41 °C; in [15], 0.39 °C; in assay [16], 0.77 °C; in assay [17] it was 1.06 °C; in assay [18] it was 0.98 °C. The “thermal shift delta Tm” value worked out at 2.2 °C in [19] and 1.53 °C in assay [20].
As for `O=C(Nc1ccc(-c2ccnc(Nc3ccc(N4CCOCC4)cc3)n2)cc1)C1CCCN1` (stereo not given), the “thermal shift delta Tm” value was 0.26 °C in [1]; 0.51 °C in [2]; 1.22 °C in [3]; 0.08 °C in assay [4]; -0.06 °C in [5]; 0.39 °C in [6]. The “thermal shift delta Tm” value in assay [7] came out at 0.59 °C; in [8] it was 0.66 °C; in [9], 3.38 °C; in [10] it was 0.54 °C; in [11], 0.77 °C; in assay [12], 0.47 °C. Further, the “thermal shift delta Tm” value in assay [13] amounted to 0.4 °C; in [14], 1.05 °C; in assay [15], 0.29 °C; in [16], 0.37 °C; in [17], 0.83 °C; in assay [18], 2.26 °C. Besides, the “thermal shift delta Tm” value came out at 1 °C in [19] and 0.45 °C in assay [20].
